Source: PubChem BioAssay
For some of these results: Potency and affinity values are given separately. Calls of active or inactive are those of the source.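 How the source made its calls, unless noted: active means compound raising the membrane signal above positive-control mean plus 3 SD in both repeats, and a primary screen hit; inactive means the rest.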

Tests used:
[1] = test system: TRPC4 beta (transient receptor potential cation channel C4), mouse; experiment: TRPC4 cation channel opening, retest – cell-based, Fluo4 calcium, HEK293 TRPC4beta/mu-opioid, duplicates, 10 µM, confirmation (AID 2426;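 active means fluorescence ratio normalized to control raised more than 50% in primary screen plus both repeat runs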;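 further: percent rise of integrated ratio over buffer wells lacking compound which define 0%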); settings: Fluo4 calcium fluorescence, at 10 µM; hits give high values
[2] = test system: transient receptor potential cation channel C4 beta (TRPC4), mouse; experiment: TRPC4 cation channel opening, second retest – cell-based, second round, Fluo4, HEK293 TRPC4beta/mu-opioid, 1 µM, confirmation (AID 2461;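 active means primary screen active and over 50% activation in each of two duplicate runs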;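 on activation: 0% = wells without test compound as baseline of integrated fluorescence ratio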); settings: Fluo4 calcium fluorescence, at 1 µM; hits give high values
[3] = test system: TRPC4 (transient receptor potential cation channel C4 beta), mouse; experiment: potentiation of DAMGO EC20 TRPC4 response – cell-based, second round, Fluo-4, HEK293 TRPC4beta/mu-opioid, 1 µM, confirmation (AID 2554;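 active means primary screen hit whose fluorescence ratio, in both repeats, exceeds the weak agonist control mean by 3 SD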); settings: DAMGO EC20, Fluo-4 calcium flux, at 1 µM; hits give high values
[4] = test system: TRPC4 beta (transient receptor potential cation channel C4), mouse; experiment: potentiation of DAMGO EC20 TRPC4 response – cell-based, Fluo-4, HEK293 TRPC4beta/mu-opioid, confirmation (AID 2555;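 active means primary screen hit whose calcium fluorescence ratio, in both repeats, exceeds the weak agonist control mean by 3 SD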); settings: DAMGO EC20, Fluo-4 calcium flux, at 10 µM; hits give high values
[5] = molecular target: Short transient receptor potential channel 4 (Mus musculus) (UniProt Q9QUQ5); experiment: blockers of DAMGO-evoked TRPC4 calcium flux – cell-based, Fluo4, HEK293 TRPC4beta/mu-opioid, confirmation (AID 2636;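 active means calcium signal cut by more than 3 SD below the full-agonist control yet still positive, in both repeats and the earlier primary screen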); settings: at 10 µM; hits give high values
Sequence of Short transient receptor potential channel 4 (Mus musculus) (Q9QUQ5 whole entry, looked up): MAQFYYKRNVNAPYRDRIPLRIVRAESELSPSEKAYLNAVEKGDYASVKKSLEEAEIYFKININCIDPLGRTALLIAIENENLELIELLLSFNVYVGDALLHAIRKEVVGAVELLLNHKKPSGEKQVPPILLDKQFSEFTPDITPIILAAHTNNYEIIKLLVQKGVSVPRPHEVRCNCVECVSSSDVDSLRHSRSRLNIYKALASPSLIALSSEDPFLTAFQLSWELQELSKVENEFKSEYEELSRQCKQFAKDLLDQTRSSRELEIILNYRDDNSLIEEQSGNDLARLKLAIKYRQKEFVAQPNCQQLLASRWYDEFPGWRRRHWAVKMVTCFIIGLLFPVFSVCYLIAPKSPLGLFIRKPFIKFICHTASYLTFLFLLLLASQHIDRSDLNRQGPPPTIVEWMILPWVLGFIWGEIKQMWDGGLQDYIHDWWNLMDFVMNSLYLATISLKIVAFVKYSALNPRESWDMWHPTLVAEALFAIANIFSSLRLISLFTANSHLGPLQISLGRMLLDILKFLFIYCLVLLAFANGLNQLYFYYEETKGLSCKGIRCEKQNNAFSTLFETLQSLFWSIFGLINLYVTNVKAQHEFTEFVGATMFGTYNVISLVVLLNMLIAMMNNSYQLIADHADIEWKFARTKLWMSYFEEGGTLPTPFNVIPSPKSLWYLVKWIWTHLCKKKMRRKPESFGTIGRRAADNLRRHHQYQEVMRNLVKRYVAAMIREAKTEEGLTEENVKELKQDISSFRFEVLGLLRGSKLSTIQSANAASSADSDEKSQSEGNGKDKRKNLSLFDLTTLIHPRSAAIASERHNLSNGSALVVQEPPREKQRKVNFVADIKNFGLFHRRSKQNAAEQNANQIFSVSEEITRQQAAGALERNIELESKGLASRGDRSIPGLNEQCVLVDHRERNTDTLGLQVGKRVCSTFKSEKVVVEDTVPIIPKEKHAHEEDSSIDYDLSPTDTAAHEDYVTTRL

[6] = molecular target: Short transient receptor potential channel 4 (Mus musculus) (UniProt Q9QUQ5); experiment: blockers of DAMGO-evoked TRPC4 calcium flux – cell-based, second round, Fluo4, HEK293 TRPC4beta/mu-opioid, 1 µM, confirmation (AID 2637;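 active means calcium signal ratio cut to more than 3 SD under the fully stimulated control mean yet still positive, in both repeats and the primary screen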); settings: at 1 µM; hits give high values
[7] = molecular target: Short transient receptor potential channel 4 (Mus musculus) (UniProt Q9QUQ5); experiment: potentiation of DAMGO-evoked TRPC4 calcium signal – cell-based, HEK293 TRPC4/mu-opioid, Fluo-4 calcium, EC20 DAMGO, dose response (AID 434941;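 active means earlier screen potentiator hit that boosts the TRPC4 ion channel at some dose, with a dose response; inactive means no potentiation, no dose response, or not a prior hit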;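 further: calcium entry triggered by an EC20 dose of DAMGO at the co-expressed mu-opioid receptor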)
[8] = molecular target: Short transient receptor potential channel 4 (Mus musculus) (UniProt Q9QUQ5); experiment: block of DAMGO-driven TRPC4 calcium entry – cell-based, HEK293 TRPC4/mu-opioid, Fluo-4 calcium, dose response (AID 434942;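 active means primary screen inhibitor hit that blocks the TRPC4 channel at some tested dose, yielding a dose curve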)
[9] = molecular target: Short transient receptor potential channel 6 (Mus musculus) (UniProt Q61143); experiment: TRPC6 blockade by TRPC4 inhibitor hits – cell-based, HEK293, membrane potential dye, duplicate, selectivity assay for TRPC4 inhibitor project, confirmation (AID 434948;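 active means active in primary screen and both duplicates, each dropping signal beyond three positive-control SD with fluorescence still positive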); settings: HEK293 TRPC6, membrane potential dye fluorescence, at 10 µM; inhibition: hits give high values, stimulated with maximal-effect acetylcholine unless noted; outcome: stimulated with maximal-effect acetylcholine unless noted
Sequence of Short transient receptor potential channel 6 (Mus musculus) (Q61143 whole entry, looked up): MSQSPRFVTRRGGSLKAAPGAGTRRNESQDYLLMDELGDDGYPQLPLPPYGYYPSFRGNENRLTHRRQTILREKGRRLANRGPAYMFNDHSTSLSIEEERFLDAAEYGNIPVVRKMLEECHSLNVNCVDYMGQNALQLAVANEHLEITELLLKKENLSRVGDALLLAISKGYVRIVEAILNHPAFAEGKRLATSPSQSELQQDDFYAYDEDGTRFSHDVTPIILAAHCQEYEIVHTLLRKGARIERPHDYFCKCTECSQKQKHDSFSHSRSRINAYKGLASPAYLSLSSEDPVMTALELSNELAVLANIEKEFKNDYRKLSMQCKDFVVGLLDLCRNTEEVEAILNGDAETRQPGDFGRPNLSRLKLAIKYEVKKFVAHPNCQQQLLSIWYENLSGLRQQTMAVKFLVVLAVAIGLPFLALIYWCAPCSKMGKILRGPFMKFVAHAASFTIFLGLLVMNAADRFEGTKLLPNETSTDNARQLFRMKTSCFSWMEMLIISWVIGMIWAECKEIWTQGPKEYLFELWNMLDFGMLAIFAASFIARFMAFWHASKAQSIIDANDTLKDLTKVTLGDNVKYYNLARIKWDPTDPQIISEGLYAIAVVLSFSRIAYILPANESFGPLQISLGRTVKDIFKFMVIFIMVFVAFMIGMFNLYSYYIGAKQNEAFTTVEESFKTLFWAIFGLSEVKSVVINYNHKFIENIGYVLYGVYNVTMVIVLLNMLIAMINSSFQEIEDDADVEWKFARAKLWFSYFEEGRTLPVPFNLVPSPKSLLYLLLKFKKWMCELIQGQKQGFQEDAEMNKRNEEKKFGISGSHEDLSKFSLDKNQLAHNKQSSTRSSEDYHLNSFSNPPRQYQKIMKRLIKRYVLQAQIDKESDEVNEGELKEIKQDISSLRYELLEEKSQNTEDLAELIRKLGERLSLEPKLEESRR

[10] = molecular target: Short transient receptor potential channel 6 (Mus musculus) (UniProt Q61143); experiment: TRPC6 opening by TRPC4 activator hits – cell-based, HEK293, membrane potential dye, duplicate, selectivity assay for TRPC4 activator project, confirmation (AID 434950;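 active means membrane potential signal rise above negative control mean plus 3 SD in both duplicates, also active in the earlier TRPC4 screen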;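 on activation: 0% = buffer only wells and 100% = acetylcholine maximal-effect wells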); settings: HEK293 TRPC6, membrane potential fluorescence, at 10 µM; activation: hits give high values; outcome: activation
[11] = molecular target: Short transient receptor potential channel 6 (Mus musculus) (UniProt Q61143); experiment: positive modulators of mouse TRPC6 channel – HEK293 cells, membrane potential dye, duplicate, selectivity assay for TRPC4 potentiator project, confirmation (AID 434952); settings: HEK293 TRPC6, membrane potential dye fluorescence, at 10 µM; maximal acetylcholine added after compound unless noted
[12] = molecular target: Short transient receptor potential channel 4 (Mus musculus) (UniProt Q9QUQ5); experiment: calcium flux activators in TRPC4/5HT1a cells, counter-screen for TRPC4 activator project, cell-based, second counter screen, HEK293 TRPC4/5HT1a, Fluo-4 (AID 434977;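 active means calcium signal rise above buffer-control mean plus 5 SD in both duplicates, and also a hit in the primary screen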;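 on activation: plate controls were assay buffer for no effect and maximal serotonin response for full effect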); settings: Fluo-4 calcium flux, at 10 µM; hits give high values
[13] = serotonin-gated TRPC4 signal block – cell-based, second counter screen, HEK293 TRPC4/5HT1a, Fluo-4, counter-screen for TRPC4 inhibitor project, confirmation (AID 434978;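 active means primary screen active whose calcium signal fell more than 3 SD beyond the full-serotonin control mean in both duplicate plates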;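 further: serotonin given first at submaximal then at maximal dose after compound preincubation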); settings: Fluo-4 calcium flux, at 10 µM; inhibition: hits give high values, serotonin added to trigger calcium flux unless noted; outcome: serotonin added to trigger calcium flux unless noted
[14] = test system: TRPC4 (mouse), co-expressed with 5HT1a in HEK293; experiment: enhancement of serotonin-evoked TRPC4 response – cell-based, second counter screen, HEK293 TRPC4/5HT1a, Fluo-4, counter-screen for TRPC4 potentiator project, confirmation (AID 434979;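 active means signal rise over 3 SD above mean of control wells given weak agonist, in both repeats and first screen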); settings: Fluo-4 calcium flux, at 10 µM; outcome: serotonin added at its EC20 dose unless noted; potentiation: hits give high values, serotonin added at its EC20 dose unless noted
[15] = nonspecific calcium rise without TRPC4 – cell-based, HEK293 mu-opioid receptor line, counter-screen for TRPC4 activator project, confirmation (AID 449723;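 active means hit in primary screen, with calcium signal over 5 SD above buffer well mean in both duplicates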;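 further: counter screen cells carry the mu-opioid receptor alone and lack TRPC4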); settings: HEK293 mu-opioid cells, Fluo-4 calcium fluorescence, at 10 µM; hits give high values
[16] = nonspecific potentiation of DAMGO calcium response – cell-based, HEK293 mu-opioid receptor line, counter-screen for TRPC4 allosteric potentiator project, confirmation (AID 449724;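 active means calcium signal rise more than 3 SD above the low-dose agonist control mean, in both duplicate plates and the primary screen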); settings: HEK293 mu-opioid receptor cells, Fluo-4 calcium flux, at 10 µM; compound added before EC20 DAMGO stimulus unless noted
[17] = nonspecific flux increase, KCNQ1-free cells – parental CHO cells, counter-screen for KCNQ1 potentiator project (AID 493006;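 active means duplicate-averaged activation above buffer control mean plus 5 SD of those controls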;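 on activation: fluorescence ratio of max minus min over baseline after K+ and Tl+ depolarization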); settings: parental CHO-K1 cells, FluxOR thallium flux, at 10 µM; hits give high values
[18] = molecular target: Potassium voltage-gated channel subfamily KQT member 1 (Homo sapiens) (UniProt P51787); experiment: enhancement of KCNQ1 channel thallium flux – FluxOR thallium flux, CHO cells, duplicates, confirmation (AID 493007;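 active means potentiation averaged over duplicate wells exceeding buffer-only control mean by more than 3 SD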;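 on outcome: cells depolarized by a potassium plus thallium sulfate stimulus after compound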;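 on potentiation: 0% = buffer-only wells and 100% = R-L3 activator control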); settings: KCNQ1 cell line, FluxOR thallium flux fluorescence, at 10 µM; hits give high values, % of reference activator effect, buffer zero
Sequence of Potassium voltage-gated channel subfamily KQT member 1 (Homo sapiens) (P51787 whole entry, looked up): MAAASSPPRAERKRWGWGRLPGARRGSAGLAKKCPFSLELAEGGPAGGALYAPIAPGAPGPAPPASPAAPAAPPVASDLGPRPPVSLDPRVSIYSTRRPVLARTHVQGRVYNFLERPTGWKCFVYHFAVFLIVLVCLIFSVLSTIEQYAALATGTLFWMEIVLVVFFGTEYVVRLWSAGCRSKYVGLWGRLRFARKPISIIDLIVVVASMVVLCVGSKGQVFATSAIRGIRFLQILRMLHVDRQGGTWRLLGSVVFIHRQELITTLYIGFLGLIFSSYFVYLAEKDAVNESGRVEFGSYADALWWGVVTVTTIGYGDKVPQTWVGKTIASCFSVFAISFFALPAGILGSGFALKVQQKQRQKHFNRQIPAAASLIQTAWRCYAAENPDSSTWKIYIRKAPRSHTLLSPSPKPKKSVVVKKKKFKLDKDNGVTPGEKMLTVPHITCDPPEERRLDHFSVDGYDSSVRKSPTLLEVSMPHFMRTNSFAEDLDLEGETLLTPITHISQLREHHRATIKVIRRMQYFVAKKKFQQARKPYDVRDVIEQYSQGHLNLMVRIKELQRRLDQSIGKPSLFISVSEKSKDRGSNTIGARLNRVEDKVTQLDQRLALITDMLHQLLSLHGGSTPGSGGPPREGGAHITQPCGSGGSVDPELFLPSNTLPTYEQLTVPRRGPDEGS

[19] = molecular target: Potassium voltage-gated channel subfamily KQT member 2 (Rattus norvegicus) (UniProt O88943); experiment: KCNQ2 thallium flux enhancement – KCNQ2-CHO-K1 cells, selectivity assay for KCNQ1 potentiator project (AID 493009;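 active means mean duplicate potentiation above the buffer control mean plus 5 SD of buffer wells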;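 further: assay conditions were tuned for KCNQ1 rather than KCNQ2 modulators; signal is max minus min fluorescence divided by baseline after thallium stimulus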); settings: FluxOR thallium flux fluorescence, at 10 µM; hits give high values, scaled: buffer 0, activator control 100
Sequence of Potassium voltage-gated channel subfamily KQT member 2 (Rattus norvegicus) (O88943 whole entry, looked up): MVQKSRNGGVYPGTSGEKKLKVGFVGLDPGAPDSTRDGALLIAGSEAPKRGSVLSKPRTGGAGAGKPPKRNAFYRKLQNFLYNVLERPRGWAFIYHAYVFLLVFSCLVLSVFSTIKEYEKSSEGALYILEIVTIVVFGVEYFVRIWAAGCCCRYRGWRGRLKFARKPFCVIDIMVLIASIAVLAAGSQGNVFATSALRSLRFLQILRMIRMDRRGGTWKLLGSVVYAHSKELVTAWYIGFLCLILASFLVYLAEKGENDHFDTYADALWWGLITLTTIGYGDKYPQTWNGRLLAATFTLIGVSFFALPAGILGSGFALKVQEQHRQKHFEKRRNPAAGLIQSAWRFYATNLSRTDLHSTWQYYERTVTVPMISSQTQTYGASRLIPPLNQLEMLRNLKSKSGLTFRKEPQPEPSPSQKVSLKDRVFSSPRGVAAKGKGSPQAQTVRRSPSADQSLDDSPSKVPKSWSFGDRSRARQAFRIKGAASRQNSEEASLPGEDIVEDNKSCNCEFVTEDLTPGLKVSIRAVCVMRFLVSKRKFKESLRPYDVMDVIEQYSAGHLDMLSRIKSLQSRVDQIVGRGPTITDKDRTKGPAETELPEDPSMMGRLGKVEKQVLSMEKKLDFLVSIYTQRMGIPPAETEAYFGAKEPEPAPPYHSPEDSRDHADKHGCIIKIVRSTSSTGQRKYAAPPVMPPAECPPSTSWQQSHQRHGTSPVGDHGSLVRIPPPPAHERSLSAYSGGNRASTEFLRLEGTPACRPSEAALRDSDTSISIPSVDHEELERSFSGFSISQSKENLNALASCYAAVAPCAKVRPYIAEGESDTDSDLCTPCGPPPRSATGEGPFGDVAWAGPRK

COc1ccc(CCNCc2ccc(SC)cc2)cc1
inactive: outcome [2] | outcome [3] | outcome [4] | outcome [5] | outcome [6] | outcome [7] | outcome [8] | outcome [9] inactive [setting not given] | outcome [11] inactive [setting not given] | outcome [13] inactive [setting not given] | outcome [14] inactive [setting not given] | outcome [15] | outcome [16] inactive [setting not given]
active: activation [1] 122% | activation [10] 65.5% | activation [12] 21.7%

CCC1(C)CC(CCNCc2ccc(N(C)C)cc2)(c2ccc(F)cc2)CCO1 (configuration not stated)
inactive: outcome [2] | outcome [3] | outcome [4] | outcome [5] | outcome [6] | outcome [7] | outcome [8] | outcome [9] | outcome [10] | outcome [11] | outcome [12] | outcome [13] | outcome [14] | outcome [15] | outcome [16]
active: activation [1] 184%

CCOC(=O)c1cc(C)n(CCc2cnc[nH]2)c1C
inactive: outcome [3] | outcome [4] | outcome [5] | outcome [6] | outcome [7] | outcome [8] | outcome [9] | outcome [11] | outcome [13] | outcome [14] | outcome [15] | outcome [16]
active: activation [1] 143% | activation [2] 89% | activation [10] 26% | activation [12] 76%

O=C(CCCN1CCC2(CC1)C(=O)NCN2c1ccccc1)c1ccc(F)cc1
inactive: outcome [2] | outcome [3] | outcome [4] | outcome [5] | outcome [6] | outcome [7] | outcome [8] | outcome [9] | outcome [11] | outcome [13] | outcome [14] | outcome [16]
active: activation [1] 193% | activation [10] 39.5% | activation [12] 86.7% | activation [15] 48% | activation [17] 336% | potentiation [18] 55.5% | potentiation [19] 323%

COc1cc(C)c(CNCCc2c[nH]c3ccccc23)cc1C
inactive: outcome [2] | outcome [3] | outcome [4] | outcome [5] | outcome [6] | outcome [7] | outcome [8] | outcome [9] | outcome [11] | outcome [13] | outcome [14] | outcome [16]
active: activation [1] 165% | activation [10] 54.5% | activation [12] 74.2% | activation [15] 12.8%

CC(N)Cc1c[nH]c2cc3c(cc12)OCCO3 (configuration not stated)
active: activation [1] 195% | activation [2] 60% | activation [12] 107%
inactive: outcome [3] | outcome [4] | outcome [5] | outcome [6] | outcome [7] | outcome [8] | outcome [9] inactive [setting not given] | outcome [10] | outcome [11] inactive [setting not given] | outcome [13] inactive [setting not given] | outcome [14] inactive [setting not given] | outcome [15] | outcome [16] inactive [setting not given]

CC[C@@H](CO)NC(=O)[C@@H]1C=C2c3cccc4c3c(cn4C)C[C@H]2N(C)C1
active: activation [1] 107% | activation [2] 57% | activation [12] 147%
inactive: outcome [3] | outcome [4] | outcome [5] | outcome [6] | outcome [7] | outcome [8] | outcome [9] inactive [setting not given] | outcome [10] | outcome [11] inactive [setting not given] | outcome [13] inactive [setting not given] | outcome [14] inactive [setting not given] | outcome [15] | outcome [16] inactive [setting not given]

Cc1ccc(NC(=S)NCCc2cnc[nH]2)cc1C
inactive: outcome [3] | outcome [4] | outcome [5] | outcome [6] | outcome [7] | outcome [8] | outcome [9] | outcome [10] | outcome [11] | outcome [13] | outcome [14] | outcome [15] | outcome [16]
active: activation [1] 199% | activation [2] 106% | activation [12] 85%

CCOC(=O)C1(c2ccccc2)CCN(CCC(=O)Nc2ccccc2OC)CC1
active: activation [1] 70% | activation [10] 62%
inactive: outcome [2] | outcome [3] | outcome [4] | outcome [5] | outcome [6] | outcome [7] | outcome [8] | outcome [9] inactive [setting not given] | outcome [11] inactive [setting not given] | outcome [12] | outcome [13] inactive [setting not given] | outcome [14] inactive [setting not given] | outcome [15] | outcome [16] inactive [setting not given]

CNc1ccc2oc(C[C@H]3O[C@@]4(CC[C@H]3C)O[C@H]([C@H](C)C(=O)c3ccc[nH]3)[C@H](C)C[C@H]4C)nc2c1C(=O)O
active: activation [17] 144% | potentiation [18] 89% | potentiation [19] 210%

CC(=NCc1ccc(F)cc1)c1c(O)n(C)c(=O)n(C)c1=O
inactive: outcome [19]
active: activation [17] 144% | potentiation [18] 91.5%

c1ccc2c(c1)Sc1ccccc1N2CC1CN2CCC1CC2 (configuration not stated)
inactive: outcome [17] | outcome [18] | outcome [19]

O=[N+]([O-])c1ccc(N2CCNCC2)c2ncccc12
active: activation [1] 69% | activation [2] 64% | potentiation [3] 19% | potentiation [4] 23% | activation [12] 38% | potentiation [14] 11%
inactive: outcome [5] | outcome [6] | outcome [7] | outcome [8] | outcome [9] | outcome [10] | outcome [11] | outcome [13] | outcome [15] | outcome [16]

COc1ccc(CNCCc2c[nH]c3ccccc23)c(OC)c1C
active: activation [1] 151% | activation [10] 63.5% | activation [12] 13.6%
inactive: outcome [2] | outcome [3] | outcome [4] | outcome [5] | outcome [6] | outcome [7] | outcome [8] | outcome [9] | outcome [11] | outcome [13] | outcome [14] | outcome [15] | outcome [16]

Nc1cc(N2CCNCC2)ccc1[N+](=O)[O-]
inactive: outcome [3] | outcome [4] | outcome [5] | outcome [6] | outcome [8] | outcome [9] | outcome [10] | outcome [11] | outcome [13] | outcome [15] | outcome [16]
active: activation [1] 199% | activation [2] 84% | activation [12] 10.7% | potentiation [14] 38.4%

Cc1ccc(C[n+]2c(-c3ccc(C)cc3)cc(-c3ccc(C)cc3)cc2-c2ccc(C)cc2)cc1
active: activation [1] 152% | activation [12] 48.5% | activation [15] 19.8% | activation [17] 142% | potentiation [18] 124% | potentiation [19] 185%
inactive: outcome [2] | outcome [3] | outcome [4] | outcome [5] | outcome [6] | outcome [7] | outcome [8] | outcome [9] | outcome [10] | outcome [11] | outcome [13] | outcome [14] | outcome [16]

O=C1OC(c2ccc([N+](=O)[O-])cc2)=N/C1=C/N1CC2CC(C1)c1cccc(=O)n1C2 (configuration not stated)
active: activation [1] 158% | activation [10] 254% | activation [12] 64.7% | activation [15] 55.4%
inactive: outcome [2] | outcome [3] | outcome [4] | outcome [5] | outcome [6] | outcome [7] | outcome [8] | outcome [9] | outcome [11] | outcome [13] | outcome [14] | outcome [16]

CNC(=O)NC(O)C(Cl)(Cl)Cl (configuration not stated)
inactive: outcome [17] | outcome [18] | outcome [19]

CN1CC(C(=O)c2ccccc2)C(c2ccccc2)C1 (configuration not stated)
inactive: outcome [17] | outcome [18] | outcome [19]

N#CCCn1cc(C(=O)Nc2ccccc2Cl)c(-c2ccc(F)cc2)n1
active: potentiation [19] 144%
inactive: outcome [17] | outcome [18]

Cc1nc2ccccc2c(=O)n1/N=C/c1cc(Br)cc(Br)c1O
inactive: outcome [17] | outcome [18] | outcome [19]

Cn1cccc1/C=C1/C(=O)NC(=S)N(Cc2ccc(F)cc2)C1=O
inactive: outcome [17] | outcome [18] | outcome [19]

COc1ccccc1N(CC(=O)NC1CCCC1)C(=O)c1cnn(C(C)C)c1
inactive: outcome [17] | outcome [18] | outcome [19]

C/C1=C\[C@@H](C)C/C=C/[C@H]2[C@@H]3O[C@]3(C)[C@@H](C)[C@H]3[C@H](Cc4c[nH]c5ccccc45)NC(=O)[C@]32C(=O)/C=C/C(=O)[C@@H]1O
inactive: outcome [17] | outcome [19]
active: potentiation [18] 20.5%

CCOc1cc(CNCCc2c[nH]c3ccccc23)cc(Cl)c1OCC
active: potentiation [18] 19%
inactive: outcome [17] | outcome [19]
